The panel holds about 83,000 compounds, 20% with a hit somewhere; the sample as a whole holds those more often.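 A percent growth of 40 corresponds to 60% growth inhibition; 0 means no net growth; -100 means all cells died. Active threshold: below 10.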 Calls of active or inactive are those of the source.
Legend:
Assay in all cases: NCI-60 one-dose screen, 48 h (100 = growth as untreated, 0 = no growth, -100 = all killed)
Conditions in all cases: 10 µM
[1] = system: HT29 colon
[2] = system: SNB-75 CNS
[3] = system: SNB-19 CNS
[4] = system: U251 CNS
[5] = system: PC-3 prostate
[6] = system: SK-MEL-5 melanoma
[7] = system: UACC-62 melanoma
[8] = system: LOX IMVI melanoma
[9] = system: SK-MEL-28 melanoma
[10] = system: SK-MEL-2 melanoma
[11] = system: EKVX NSCLC
[12] = system: SN12C renal
[13] = system: UO-31 renal
[14] = system: TK-10 renal
[15] = system: ACHN renal
[16] = system: CAKI-1 renal
[17] = system: CCRF-CEM leukemia
[18] = system: MOLT-4 leukemia
[19] = system: SR leukemia
[20] = system: A498 renal

Measured: growth

CC(C)=NNc1ncnc2c1ncn2C1OC(CO)C(O)C1O (stereo unspecified)
inactive: [1] 18.1% | [2] 32.1% | [3] 42.5% | [4] 29.1% | [5] 17.7% | [6] 20.5% | [7] 34.7% | [9] 54.7% | [10] 41.4% | [11] 43.7% | [12] 20.5% | [14] 57.5% | [15] 12.3% | [17] 35.9% | [18] 56.4% | [19] 14.4%
active: [8] 7.06% | [13] -3.29% | [16] -19%

C[N+](C)(C)c1ncnc2nc[nH]c12
inactive: [1] 104% | [2] 70% | [3] 94.9% | [4] 93.9% | [5] 115% | [6] 85.4% | [7] 90.4% | [8] 90.4% | [9] 108% | [10] 75.8% | [11] 89.1% | [12] 108% | [13] 84% | [14] 103% | [15] 91.1% | [16] 83% | [20] 98.3% | [17] 102% | [18] 98.6% | [19] 78.4%

COc1ccc(-c2nc3ncccn3c2-c2nnc(-c3ccsc3C)o2)cc1
inactive: [1] 103% | [2] 17.5% | [3] 68.9% | [4] 72.4% | [5] 83.6% | [6] 81% | [7] 78.3% | [8] 88.4% | [9] 78.2% | [10] 90.5% | [11] 94.5% | [12] 87.7% | [13] 73.8% | [14] 96.7% | [15] 72.3% | [16] 82.9% | [20] 99.4% | [17] 90.1% | [18] 97% | [19] 83.4%

COC(=O)c1c(-c2ccccc2)csc1NC(=O)c1c(-c2ccccc2)noc1C
inactive: [2] 48.1% | [3] 43.9% | [4] 13.3% | [5] 32.5% | [6] 32% | [7] 48.3% | [9] 47.9% | [10] 61.2% | [11] 58.7% | [12] 44.8% | [13] 26% | [14] 55.9% | [15] 31.5% | [20] 67.8% | [17] 35% | [18] 15.9%
active: [1] 7.12% | [8] -50% | [16] 6.32% | [19] -17.2%

Oc1[nH]c2ccc(Cl)cc2c1/C=c1/ccc2c(c1)N=C(c1cccs1)N=2
inactive: [1] 43.8% | [3] 62% | [4] 61.3% | [5] 62.5% | [6] 52.8% | [7] 53.6% | [8] 42.5% | [9] 71.1% | [10] 73.5% | [11] 66.3% | [12] 54.9% | [13] 72.7% | [14] 81.5% | [15] 58% | [16] 52.6% | [20] 44.6% | [17] 31.9% | [18] 42.3% | [19] 37%
active: [2] 6.31%

CC1(C)CCC(=NNC(N)=S)CC1
inactive: [1] 95.1% | [2] 88.2% | [3] 108% | [4] 105% | [5] 109% | [6] 111% | [7] 103% | [8] 89% | [9] 115% | [10] 130% | [11] 90% | [12] 105% | [13] 83.9% | [14] 75.9% | [15] 99.7% | [16] 96.2% | [17] 30.3% | [18] 99.8% | [19] 116%

CCN(CC)CCN1CC(=O)Nc2cc(Cl)ccc21
inactive: [1] 112% | [2] 92.1% | [3] 104% | [4] 99.7% | [5] 90.8% | [6] 98.6% | [7] 94.4% | [8] 102% | [9] 115% | [10] 104% | [11] 101% | [12] 103% | [13] 82% | [14] 114% | [15] 104% | [16] 90.7% | [20] 87.6% | [17] 101% | [18] 105% | [19] 114%

COc1ccc(/C=C/C(=O)Nc2ccc(-c3nc4ccc(F)cc4s3)cc2)cc1
inactive: [1] 101% | [2] 102% | [3] 99% | [4] 95.4% | [5] 94.6% | [6] 86.8% | [7] 99.8% | [8] 94.7% | [9] 109% | [10] 117% | [11] 85.3% | [12] 93.8% | [13] 84.2% | [14] 104% | [15] 107% | [16] 95.5% | [20] 105% | [18] 71.8% | [19] 80.8%

Cc1cn(C2CCCCO2)c(=O)nc1NO (stereo unspecified)
inactive: [1] 110% | [2] 99.3% | [3] 105% | [4] 112% | [5] 104% | [6] 108% | [7] 104% | [8] 110% | [9] 116% | [10] 120% | [11] 92.9% | [12] 103% | [13] 101% | [14] 103% | [15] 110% | [16] 108% | [17] 102% | [18] 99.1% | [19] 116%

COc1ccc2c(c1)/C(=C\c1c[nH]c3ccc(OC)cc13)C(=O)N2
inactive: [1] 24.9% | [2] 46.7% | [3] 77.3% | [4] 56.2% | [5] 60.6% | [6] 46.3% | [7] 39.3% | [8] 35.9% | [9] 71.7% | [10] 33.4% | [11] 47.8% | [12] 52.8% | [13] 46.8% | [14] 81.7% | [15] 39.6% | [16] 21.3% | [20] 34.6% | [17] 28.6% | [18] 11.7% | [19] 14.7%

COc1ccc(OC)c(/C=C/c2nc(SCc3ccccc3)n(-c3ccc(Cl)cc3)n2)c1
active: [13] -48.7% | [16] 0.228%
inactive: [1] 63.1% | [2] 59.6% | [3] 61.4% | [4] 38.7% | [5] 35.6% | [6] 45.2% | [7] 33.9% | [8] 32.4% | [9] 71.5% | [10] 69.2% | [11] 74.3% | [12] 74.2% | [14] 105% | [15] 80.8% | [17] 24.2% | [18] 30.4% | [19] 19.5%

CN1CCC2(CC1)NC(=O)c1c(c3ccc(Cl)c(Cl)c3n1C)C2C#N (stereo unspecified)
active: [7] -69.4% | [16] -26.4%
inactive: [1] 44.8% | [2] 34.3% | [3] 77.8% | [4] 90.6% | [5] 67.1% | [6] 37.8% | [8] 76.6% | [9] 70.4% | [10] 99.6% | [11] 89% | [12] 64.3% | [13] 61.7% | [14] 98.7% | [15] 73.9% | [20] 59.8% | [18] 64.1% | [19] 39.4%

COc1cc(/C=C2\Oc3cc(OCC(=O)c4ccccc4)ccc3C2=O)cc(OC)c1OC
inactive: [1] 112% | [2] 104% | [3] 118% | [4] 90.1% | [5] 85.2% | [6] 98.7% | [7] 96.7% | [8] 98.5% | [9] 108% | [10] 122% | [11] 108% | [12] 109% | [13] 67.6% | [14] 151% | [15] 89.6% | [16] 119% | [20] 105% | [18] 91%

CCCCCCCCCCCC[n+]1ccc(C(N)=O)cc1
inactive: [3] 18.6% | [7] 29% | [8] 25.6% | [9] 57.8% | [10] 30.9% | [11] 22.2% | [12] 12.3% | [13] 64.4% | [15] 87.5% | [16] 41.1% | [17] 13% | [18] 13.6% | [19] 14.5%
active: [1] 5.01% | [2] -4.25% | [4] -3.1% | [5] -18.2% | [6] -6.99% | [14] -28%

COc1cc(CNc2ccccc2C(=O)N2CCN(C(=O)c3cc(-c4cc(OC)c(OC)c(OC)c4)n4nc(-c5ccccc5)cc4n3)CC2)cc(OC)c1OC
active: [10] -0.722% | [20] -5.33% | [19] 8.84%
inactive: [1] 12.9% | [2] 33.5% | [3] 64.1% | [4] 35.2% | [5] 26.9% | [6] 16.5% | [7] 27% | [8] 35.7% | [9] 53% | [11] 63.6% | [12] 79.4% | [13] 19.1% | [14] 52.1% | [15] 51.8% | [16] 18.9% | [17] 58.8% | [18] 68%

— PubChem BioAssay (NCI)
